TR SRC2 fluor cs: counter-screen for TRb-SRC2 inhibitors: fluorescence interference | TRb/SRC2 Texas Red total fluorescence interference | Potency, µM (top dose mostly 106 µM), without a hit: at the highest dose fluorescence change, negative = quenching | 280,000 compounds, 0.29% hits | AID 1479; active = well fitted curve in either direction with a large enough effect; inconclusive = small, poorly fitted or top-dose-only effect; also: potency is read from the fitted curve at half-maximal effect; % is scaled to controls: 0 for no effect and ±100 for the full control effect
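Human TRβ ligand-binding domain (0.6 uM) and Texas Red SRC2 peptide (20 nM) in Tris buffer with 1 uM T3 and 5% DMSO were incubated with pinned compound for 5 hr at ambient temperature. Total fluorescence was computed as S + 2P (555/632 nm).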
NPSR antag: blocks cAMP signaling of the human neuropeptide S receptor; Potency, µM (titrated, usually from 38.3 µM), inactives show top-dose activity change, negative = inhibition, actives largely listed as inhibitors; Q6W5P4; CHO-NPSR cells, cAMP TR-FRET, antagonist mode; 220,000 compounds, 1% hits; AID 1461; also: potency is read from the fitted curve at half-maximal effect; % is scaled to controls: 0 for no effect and ±100 for the full control effect; nearly all actives have a fitted effect of over 50% in size
Target sequence (Q6W5P4 whole entry, looked up): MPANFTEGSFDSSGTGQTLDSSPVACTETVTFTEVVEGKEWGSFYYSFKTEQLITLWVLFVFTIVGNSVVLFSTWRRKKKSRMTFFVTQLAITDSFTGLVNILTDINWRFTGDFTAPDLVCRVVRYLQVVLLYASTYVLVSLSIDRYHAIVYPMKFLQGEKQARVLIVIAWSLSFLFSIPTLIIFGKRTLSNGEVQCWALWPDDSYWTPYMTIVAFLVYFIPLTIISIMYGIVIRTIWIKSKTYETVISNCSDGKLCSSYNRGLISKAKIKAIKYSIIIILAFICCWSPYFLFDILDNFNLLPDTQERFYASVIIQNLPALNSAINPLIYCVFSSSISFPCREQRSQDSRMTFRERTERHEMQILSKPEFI
TSHR antagonist: blocks TSH signaling through the human TSH receptor; TSHR-expressing cells, TSH-stimulated cAMP HTRF, 2 h; stronger effect = lower value; P16473; activity change, negative = inhibition, % at 11.5 µM; 330,000 compounds, 0.2% hits; AID 504810;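 active = activity change below a set negative limit, meaning inhibition stronger than a set level, cut at about -70% in these data; inconclusive = activity change between two set negative limits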; also: % is scaled to controls: 0 for no effect and ±100 for the full control effect
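Read-out is FRET at 665 nm (cryptate excitation 337 nm) from a cryptate-tagged anti-cAMP antibody, competed by cell cAMP against cAMP-d2. Compounds are tested on freshly harvested TSHR cells challenged with 4nM TSH (EC80) for 2 hours at 37 deg C.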
TCR act: T cell receptor activation. primary human leukocytes, anti-CD3, IL-2 HTRF, 48 h. 330,000 tested, under 10 active. AID 504894. Potency, µM (top dose mostly 9.22 µM), for the others: at the highest dose activation of IL-2 secretion, usual class: activators; also: % of control where 0% means no effect
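IL-2 release read by HTRF sandwich (Eu cryptate donor, d2 acceptor, 665 nm emission) after 48 hr exposure of primary human leukocytes to compound together with anti-CD3 beads in the absence of co-stimulatory signals.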
TRb-SRC2 inh: disrupts binding of human TR beta to SRC2; Potency, µM (doses to about 106 µM), inactives show top-dose activity change, negative = inhibition, actives largely listed as inhibitors; 280,000 compounds, 0.065% hits; TRbeta-SRC2 peptide binding, fluorescence polarization; receptor liganded with 1 µM T3; AID 1469;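 also: potency is read from the fitted curve at half-maximal effect; plate controls were bound peptide for no effect and peptide without receptor for full effect; nearly all actives have a fitted effect of over 50% in size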
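A fluorescence polarization screen tested compounds at multiple concentrations against complex formation between 0.6 uM TRb ligand-binding domain and 20 nM Texas Red SRC2 peptide, with 1 uM T3 present; readout after 5 hr.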
FBPA coupling cs: inhibits coupling enzyme system, counter-screen for aldolase hits; 290,000 compounds, 0.67% hits; AID 2472; activity change, negative = inhibition, % at 58.2 µM, hits read low; coupling enzyme system counterscreen, AmpLite Red fluorescence; in the data active = activity change below about -30%; also: % is scaled to controls: 0 for no effect and ±100 for the full control effect
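Coupling enzymes only (glyceraldehyde-3-phosphate) + compound, at 57.5 uM final, 10 min RT; add substrate/coupling/AmpLite Red mix, 20 min RT; fluorescence ex 525/em 598 nm. Actives flag coupling-system interference.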
* hit, by the source's call; ? = inconclusive; . = not tested or not shown; [ ] = remark or other dose. Hits are enriched below; roughly 1% of the tested compounds scored in any of these assays. Unless noted, calls follow the shape of the dose curve; as a rule, active = well fitted curve in the direction sought with a large enough effect; inconclusive = small, poorly fitted or top-dose-only effect, or another doubt; inactive = no such curve, though single readings can be large; an effect the other way counts as inactive or inconclusive.

SMILES	TR SRC2 fluor cs	NPSR antag	TSHR antagonist	TCR act	TRb-SRC2 inh	FBPA coupling cs
Cn1nc([N+](=O)[O-])c(C(C#N)c2ccccn2)c(Cl)c1=O (configuration not stated)	-6%	-51%	9	-49%	-6%	-15
Cc1ccc(/C=N/NC(=O)c2cccc(S(=O)(=O)Nc3ccccc3Cl)c2)s1	-6%	-12%[46.1 µM]	-10	-3%[46.1 µM]	-1%	-34*
Cc1ccc(N=Cc2ccc(N(C)C)cc2)cc1	2%	-6%[46.1 µM]	7	2%	-14%	0
CCC(C(=O)N1CCN(c2cc(Cl)ccc2C)CC1)n1nc(C)n2c(cc3occc32)c1=O (configuration not stated)	-1%	.	.	.	-3%	.
N#C/C(=C/c1ccc(N2CCCCCC2)o1)c1ccc(F)cc1	.	.	.	-35%	.	.
CC(=O)c1ccc(NC(=O)CC2Nc3cccc4cccc(c34)NC2=O)cc1 (configuration not stated)	-6%	-5%	-1	-1%	-4%	-31*
Cc1ccc(C)c(S(=O)(=O)C(C#N)c2nc3ccccc3nc2N2CCCC2)c1 (configuration not stated)	0%	-19%[46.1 µM]	-2	3%	-8%	-36*
O=C(CSc1nccn1Cc1ccc(F)cc1)NCc1ccc(F)cc1	2%	.	.	.	-7%	.
Cc1cc(=O)n2nc(N3CCC(C(=O)Nc4c(C)cccc4C)CC3)sc2n1	-1%	.	.	.	3%	.
COc1cc(/C=C(\C#N)c2nc3ccccc3[nH]2)cc(Br)c1OCc1ccc(F)cc1	1%	5µM*	-4	-7%	-14%	-4
CCOC(=O)c1sc2ccccc2c1S(=O)(=O)N1CCN(c2cccc(C)c2)C(C)C1 (configuration not stated)	1%	.	.	.	-8%	.
O=C(c1ccccc1)N1CCN(c2ncccn2)CC1	.	.	46	.	.	4
O=C(NC1CCCCC1)c1cc(-c2ccc(O)cc2)on1	.	.	-3	4%	.	0
COc1cc2c(cc1NC(=O)c1cccc([N+](=O)[O-])c1)oc1ccccc12	-6%	10µM*	10	8%	0%	1
COc1ccccc1CNC(=O)CCCn1c(=O)c2ccccc2n(Cc2ccccc2C#N)c1=O	3%	.	.	.	9%	.
CCOc1ccc2noc3c2c1C(=O)c1ccccc1-3	?	1%[46.1 µM]	-4	2%	50µM*	-45*
Cc1nc(NC(=S)Nc2ccccc2)sc1C	-2%	1.3µM*	6	1%	-8%	1
NC(=O)C1CCN(c2nc(-c3ccc(Cl)cc3)cs2)CC1	.	.	-4	.	.	.
O=S(=O)(c1ccccc1)N1CCN=C1SCc1ccccc1Cl	-2%	-35%	-21	5%	-7%	-40*
CC(Cl)(Cl)C(=O)OCCOc1cc(Cl)c(Cl)cc1Cl	0%[201 µM]	.	.	.	-3%[201 µM]	.
C=CCOc1c(Br)cc(CNc2ccc(NC(=O)C(C)C)c(OC)c2)cc1OCC	-2%	-24%	16	-2%[46.1 µM]	3%	-50*
COc1cc(NC(=O)CSc2nc3nc(C)c(Cc4ccccc4)c(C)n3n2)cc(OC)c1OC	-1%	.	.	.	3%	.
O=C1C=C(Nc2ccc(O)cc2)C(=O)c2ccccc21	-3%	38%	1	-28%	1%	-16
CSc1ccc(-c2nc3cccc(C)n3c2Nc2ccc3c(c2)OCO3)cc1	-1%	.	.	.	-5%	.
C/C(CC(C)(C)C1CCCCC1)=N\NC(N)=S	-4%	3.2µM*	?	5%	-5%	0
SMILES	TR SRC2 fluor cs	NPSR antag	TSHR antagonist	TCR act	TRb-SRC2 inh	FBPA coupling cs
CC(NC(=O)c1c(O)nc2ccccn2c1=O)c1ccccc1 (configuration not stated)	18µM*[quencher]	.	.	.	-7%	.
CCOc1ccccc1CNc1ccc(O)cc1	?	-4%	3	5%	28µM*	-39*
O=C(Nc1ccc(Br)cc1F)N1CCC2(CC1)Oc1ccccc1C(=O)N2Cc1ccccc1F	1%	.	.	.	-4%	.
CN(C)Cc1cc(C(C)(C)C)cc(C(C)(C)C)c1O	-1%	6%	1	-3%	-1%	0
CCN1/C(=C/c2cc[n+](C)cc2)C=Cc2cc(C)ccc21	-4%	-27%	4	6%[46.1 µM]	2%	-50*
Cc1ccc2c(c1)c1c3n2CCN(C(=O)CN2CCN(C)CC2)C3CCC1 (configuration not stated)	-6%	16%[46.1 µM]	-6	-2%	4%	-2
Cc1ccc(S/C=C\C(=O)c2ccccc2)cc1	0%	13µM*	-21	.	-12%	-1
Cc1ccc(-c2c(C(=O)N/N=C/c3cccc(Cl)c3)nnn2-c2nonc2N)cc1	.	.	-24	-4%	.	-36*
Nc1ccc2c(c1)C(=O)C(=O)c1ccccc1-2	1%	10µM*	-79*	3%	2%	0
C=CCOc1c(Br)cc(CNc2ccc(NC(=O)CCC)cc2)cc1OCC	-2%[53 µM]	?	-10	-21%	-18%[53 µM]	-1
CN1CCN(C(=O)c2sc(=S)n(-c3ccccc3)c2N)CC1	1%	-2%[46.1 µM]	-10	2%	4%	-48*
Oc1ccc(N=Cc2ccc(O)c(O)c2)cc1	-7%	-16%[46.1 µM]	4	2%[46.1 µM]	1%	-46*
CCCSc1oc(-c2ccco2)nc1S(=O)(=O)c1ccccc1	1%	-26%[46.1 µM]	1	-2%	-1%	-36*
